{"source": "PubChem BioAssay AID1851", "about": "(National Center for Advancing Translational Sciences (NCATS), 2009)", "note": "Hit rate of the full screen: of about 16,000 compounds, about 5,800 (36%) were called active. Not shown: some 23% with an inconclusive outcome. The call rests on the fitted dose curve; in most records, active means well fitted curve in the direction sought with a large enough effect; inconclusive means small, poorly fitted or top-dose-only effect, or effect the other way; inactive means no such curve, though single readings can be large or run the other way. This is one part of the list. On the % scale 0 is the no-effect control and ±100 the full control effect.", "data": [{"target": "Cytochrome P450 2C19 (Homo sapiens) (UniProt P33261)", "sequence (P33261 whole entry, looked up)": "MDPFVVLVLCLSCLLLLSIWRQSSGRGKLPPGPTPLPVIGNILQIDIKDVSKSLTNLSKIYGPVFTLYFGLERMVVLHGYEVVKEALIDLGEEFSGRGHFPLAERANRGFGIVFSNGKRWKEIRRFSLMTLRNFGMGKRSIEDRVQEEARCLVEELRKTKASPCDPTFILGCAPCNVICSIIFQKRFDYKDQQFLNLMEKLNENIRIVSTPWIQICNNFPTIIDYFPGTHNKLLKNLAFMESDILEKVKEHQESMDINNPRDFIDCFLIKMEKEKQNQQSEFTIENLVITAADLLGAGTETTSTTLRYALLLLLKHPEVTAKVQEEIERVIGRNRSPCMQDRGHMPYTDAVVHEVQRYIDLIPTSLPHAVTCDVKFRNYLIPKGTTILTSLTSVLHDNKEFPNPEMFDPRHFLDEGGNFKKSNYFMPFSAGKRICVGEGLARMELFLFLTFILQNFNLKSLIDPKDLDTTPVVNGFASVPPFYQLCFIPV", "experiment": "Cytochrome panel assay with activity outcomes", "settings": "recombinant CYP, pro-luciferin dealkylation, luminescence, p450-cyp2c19; series mostly up to 57.1 µM; activity, negative = inhibition: at the top concentration", "values": [{"smiles": "Cc1noc(C)c1-c1ccc2ncnc(N3CCOCC3)c2c1", "activity, negative = inhibition": "-43.8% (inactive)"}, {"smiles": "Cc1ccc(NC(=S)NC(=O)c2c(-c3ccccc3Cl)noc2C)cc1", "AC50": "2 µM (active)"}, {"smiles": "COc1ccc(-c2ccc(=O)n(CC(=O)Nc3nnc(C(C)C)s3)n2)cc1OC", "activity, negative = inhibition": "-29.9% (inactive)"}, {"smiles": "Cc1noc(C)c1C(=O)N1CCC[C@@]2(CCN(c3ncccn3)C2)C1", "activity, negative = inhibition": "-14% (inactive)"}, {"smiles": "Cc1occc1C(=O)NNC(=O)Cc1ccccc1", "AC50": "10 µM (active)"}, {"smiles": "CCCC(CCC)C(=O)NNc1cc(=O)c2c(=O)n(C)c(=O)n(C)c2[nH]1", "activity, negative = inhibition": "-9.79% (inactive)"}, {"smiles": "CCC(=O)NC(=S)N1CCN(c2ccc([N+](=O)[O-])cc2Cl)CC1", "AC50": "2.82 µM (active)"}, {"smiles": "Cc1ccc(Nc2nc(-c3sc(NC(=O)c4ccc([N+](=O)[O-])cc4)nc3C)cs2)cc1", "AC50": "1.26 µM (active)"}, {"smiles": "NN(CC(=O)O)CC(=O)O", "activity, negative = inhibition": "14.5% [at 11.4 µM] (inactive)"}, {"smiles": "COc1ccc(C(=O)N2CCCCC2)cc1S(=O)(=O)Nc1ccccc1", "activity, negative = inhibition": "-27.1% (inactive)"}, {"smiles": "Cc1ccc(C(=O)CNc2nc3c(c(=O)[nH]c(=O)n3C)n2Cc2ccccc2)cc1", "AC50": "5.62 µM (active)"}, {"smiles": "COc1cc(OC)c(OC)cc1C=NCC1(c2ccccc2)CCCC1", "activity, negative = inhibition": "-3.79% (inactive)"}, {"smiles": "CC(C)(C)c1nnc(NC(=O)c2cc(-c3ccccc3)nc3ccccc23)s1", "AC50": "5.01 µM (active)"}, {"smiles": "CCOC(=O)N/N=C1/C[C@@H](O)[C@@H](O)[C@@H]2[C@@H]3C(=O)N(C4CCCCC4)C(=O)[C@H]3CC[C@@H]12", "activity, negative = inhibition": "-22.2% [at 11.4 µM] (inactive)"}, {"smiles": "O=C(Cn1cnc([N+](=O)[O-])c1)NCc1ccc(F)cc1", "AC50": "inactive"}, {"smiles": "Cc1ccc(C(=O)Nc2ccccc2Oc2ccccc2)cc1[N+](=O)[O-]", "AC50": "3.16 µM (active)"}, {"smiles": "O=C(N/N=C/C1CCCCC1)c1ccccn1", "activity, negative = inhibition": "-9.73% (inactive)"}, {"smiles": "O=C(O)/C=C/C(=O)Nc1ccccc1-c1ccccc1", "activity, negative = inhibition": "-18.3% (inactive)"}, {"smiles": "O=C(NCc1ccccc1)c1ccc(Cl)cc1[N+](=O)[O-]", "AC50": "11.2 µM (active)"}, {"smiles": "CC(=O)[C@H]1CC[C@H]2[C@@H]3C=CC4=CC(=O)CC[C@@]4(C)[C@H]3CC[C@]12C", "AC50": "1 µM (active)"}, {"smiles": "N#Cc1cccc(-c2nc(Nc3ccncc3)c3ccccc3n2)c1", "activity, negative = inhibition": "-18.2% (inactive)"}, {"smiles": "O=C(C[N+]1(c2ccccc2)CCOCC1)c1ccccc1", "activity, negative = inhibition": "-17.3% [at 11.4 µM] (inactive)"}, {"smiles": "CCn1c(=O)[nH]c2cc(Cl)c(Cl)cc21", "activity, negative = inhibition": "-23.1% (inactive)"}, {"smiles": "CCCS(=O)(=O)N1CCCC(C(=O)NCCCOCC)C1", "note": "(configuration not stated)", "activity, negative = inhibition": "19.2% (inactive)"}, {"smiles": "COc1ccc(C(=O)CN(C(=O)c2ccc(Cl)cc2)N2C(=O)c3ccccc3C2=O)cc1", "AC50": "4.47 µM (active)"}, {"smiles": "CC(=O)c1cn(CC(=O)Nc2c(C)cccc2C)c2ccccc12", "AC50": "7.08 µM (active)"}, {"smiles": "CC(C)Oc1ccc2ccccc2c1C=O", "AC50": "10 µM (active)"}, {"smiles": "Cc1cccc(C(=O)NC(=S)N2CCN(C)CC2)c1", "activity, negative = inhibition": "18.4% (inactive)"}, {"smiles": "CC1(C)Cc2c(C#N)c(SCc3ccccc3)nc(N3CCOCC3)c2CO1", "AC50": "8.91 µM (active)"}, {"smiles": "Cc1ccc(C(=O)c2cn[nH]c2-c2cc(Cl)ccc2O)cc1", "AC50": "0.708 µM (active)"}, {"smiles": "OC[C@@H]1NC[C@@H](O)[C@H]1O", "activity, negative = inhibition": "22.6% (inactive)"}, {"smiles": "CCC#CCOCC(=O)Nc1ccccc1", "activity, negative = inhibition": "1.66% (inactive)"}, {"smiles": "O=C(Cn1cnc2ccccc2c1=O)Nc1nnc(SCc2ccccc2)s1", "AC50": "15.8 µM (active)"}, {"smiles": "Cc1ccc(-c2ncccc2OC(=O)C23CC4CC(CC(C4)C2)C3)cc1", "AC50": "14.1 µM (active)"}, {"smiles": "CC(=O)OC[C@@H]1O[C@@H](O/N=C2/C[C@@H](O)[C@@H](O)[C@@H]3[C@@H]4C(=O)N(C[C@@H]5CCCO5)C(=O)[C@H]4CC[C@H]23)[C@H](OC(C)=O)[C@H](OC(C)=O)[C@@H]1OC(C)=O", "activity, negative = inhibition": "-5.2% [at 11.4 µM] (inactive)"}, {"smiles": "Nn1c(SCC(=O)N2CCOCC2)nnc1-c1ccccc1Cl", "AC50": "inactive"}, {"smiles": "CCOc1ccc(-c2nnn(CC(=O)Nc3cc(OC)ccc3OC)n2)cc1OCC", "AC50": "5.62 µM (active)"}, {"smiles": "CCC(=O)NNc1cc(=O)c2c(=O)n(C)c(=O)n(C)c2[nH]1", "activity, negative = inhibition": "9.13% (inactive)"}, {"smiles": "Cn1c(=O)c2c(nc(N3CCN(c4ccccn4)CC3)n2Cc2ccc(Cl)cc2Cl)n(C)c1=O", "AC50": "6.31 µM (active)"}, {"smiles": "CCOC(=O)c1ccc(Nc2nc(C(=O)OCC)nc3ccccc23)cc1", "AC50": "1.41 µM (active)"}, {"smiles": "O=C(NCCC1=CCCCC1)C1CCCN(c2nc3ccccc3o2)C1", "note": "(configuration not stated)", "AC50": "2.82 µM (active)"}, {"smiles": "COCC(=O)N1CCC2(CCCN(C(=O)Nc3ccccc3)C2)CC1", "activity, negative = inhibition": "3.47% (inactive)"}, {"smiles": "Fc1ccc(Nc2ncncc2-c2ccoc2)cc1", "activity, negative = inhibition": "-37.3% (inactive)"}, {"smiles": "CCC/C=C(\\CCC)C(NC(=O)c1ccc(C(F)(F)F)cc1)c1ccc(C(F)(F)F)cc1", "note": "(configuration not stated)", "activity, negative = inhibition": "-13.6% (inactive)"}, {"smiles": "CC(=O)OC[C@@H]1O[C@H](C/C=N\\OC[C@@H](O)COCc2ccco2)C=C[C@@H]1OC(C)=O", "activity, negative = inhibition": "14.8% [at 11.4 µM] (inactive)"}, {"smiles": "CCC1C(=O)N=C(SCC(=O)Nc2ccc(C(=O)OC)cc2)NC1=O", "note": "(configuration not stated)", "AC50": "22.4 µM (active)"}, {"smiles": "CC(C)Cn1cnc2c(SCc3ccccn3)nc(N)nc21", "activity, negative = inhibition": "9.26% [at 11.4 µM] (inactive)"}]}]}
